Experiment [1] can be described thus: antimalarial activity against Dd2 strain (AID 2302;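 active = growth inhibition above 50% at the single 2 µM test dose, taken to imply half-maximal potency below 2 µM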;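 note: 0% = DMSO untreated growth and 100% = chloroquine plus artemisinin killed control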). The note with it: P. falciparum Dd2 in RBCs, LDH growth readout, 72 h; at 2 µM; hits give high values.
Experiment [2] can be described thus: human hepatoma cell viability loss – ATP luminescence, cytotoxicity control for P. falciparum antimalarial project, primary screen (AID 2303;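 active = inhibition above 50%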;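 note: 0% = DMSO wells and 100% = digitonin-killed cells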). The note with it: HepG2 viability, 24-48 h, at 10 µM, hits give high values.
Experiment [3] deals with L-lactate dehydrogenase (Plasmodium falciparum (isolate CDC / Honduras)) (UniProt Q27743). The experiment is described as follows: PfLDH activity inhibition – cell lysate, 3D7 strain, counter-screen for P. falciparum growth inhibition project (AID 2304).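 Note: 0% = vehicle and 100% = reference inhibitor.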 The note with it: P. falciparum 3D7 crude extract, LDH APAD/NBT absorbance; at 2 µM; hits give high values. (Counterscreens check selectivity or assay interference.)
Chain of L-lactate dehydrogenase (Plasmodium falciparum (isolate CDC / Honduras)) (Q27743 whole entry, looked up): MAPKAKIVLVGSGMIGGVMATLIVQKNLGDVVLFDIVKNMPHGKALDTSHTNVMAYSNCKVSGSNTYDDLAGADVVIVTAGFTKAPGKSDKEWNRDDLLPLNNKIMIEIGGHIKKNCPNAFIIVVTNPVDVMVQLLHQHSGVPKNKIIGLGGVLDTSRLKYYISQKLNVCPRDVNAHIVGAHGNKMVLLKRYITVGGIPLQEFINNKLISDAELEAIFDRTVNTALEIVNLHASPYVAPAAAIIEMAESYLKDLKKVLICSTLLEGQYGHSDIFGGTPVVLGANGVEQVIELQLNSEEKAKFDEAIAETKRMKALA

Experiment [4] can be described thus: inhibition of 3D7 malaria parasite growth – strain 3D7 (AID 2306).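 Note: 0% = DMSO wells and 100% = chloroquine plus artemisinin control wells.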 The settings on record: P. falciparum 3D7 erythrocytic growth, LDH absorbance, 72 h; at 2 µM; hits give high values.
Experiment [5] deals with Calcium-dependent protein kinase 1 (Plasmodium falciparum (isolate 3D7)) (UniProt P62344). The experiment is described as follows: PfCDPK1 kinase inhibitors, biochemical, TCAMS library (AID 1159585; cut-off not given, nearly all actives have IC50 up to about 0.98 µM;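 note: inhibitors leave more ATP so luminescence rises with inhibition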). The note with it: recombinant PfCDPK1, Kinase-Glo ATP depletion luminescence. Background: Kinase-Glo reads ATP consumption through a luciferase reaction.
Chain of Calcium-dependent protein kinase 1 (Plasmodium falciparum (isolate 3D7)) (P62344 whole entry, looked up): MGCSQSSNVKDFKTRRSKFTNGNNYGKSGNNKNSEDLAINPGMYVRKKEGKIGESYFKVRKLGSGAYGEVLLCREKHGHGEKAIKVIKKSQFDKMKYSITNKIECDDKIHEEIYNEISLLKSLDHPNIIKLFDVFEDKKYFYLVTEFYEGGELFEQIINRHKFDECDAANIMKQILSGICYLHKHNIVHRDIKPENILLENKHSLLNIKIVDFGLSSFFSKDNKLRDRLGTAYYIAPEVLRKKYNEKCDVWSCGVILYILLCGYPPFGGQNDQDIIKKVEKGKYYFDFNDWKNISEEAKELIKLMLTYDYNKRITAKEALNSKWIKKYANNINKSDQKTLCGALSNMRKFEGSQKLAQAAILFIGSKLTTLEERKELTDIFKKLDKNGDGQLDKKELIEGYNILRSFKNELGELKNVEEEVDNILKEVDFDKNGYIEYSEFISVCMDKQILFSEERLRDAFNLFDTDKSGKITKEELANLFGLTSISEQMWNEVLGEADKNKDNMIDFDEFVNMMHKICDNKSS
Experiment [6] has as its target Plasmodium falciparum protein kinase 6 (PK6, PF3D7_1337100) (UniProt Q8IDW1). Nature of the experiment: PfPK6 kinase inhibitors, biochemical, TCAMS library (AID 1159586). The note with it: recombinant PfPK6, Kinase-Glo ATP depletion luminescence.
In experiment [7] the target is Protein kinase 7 (PK7), Plasmodium falciparum 3D7 (PF3D7_0213400) (UniProt Q7YTF7). The experiment is described as follows: inhibition of Plasmodium PK7 catalytic activity – biochemical, TCAMS antimalarial set, Kinase-Glo luminescence (AID 1159587). The settings on record: recombinant PfPK7, Kinase-Glo ATP depletion luminescence.
Chain of Protein kinase 7 (PK7), Plasmodium falciparum 3D7 (PF3D7_0213400) (Q7YTF7 1-343): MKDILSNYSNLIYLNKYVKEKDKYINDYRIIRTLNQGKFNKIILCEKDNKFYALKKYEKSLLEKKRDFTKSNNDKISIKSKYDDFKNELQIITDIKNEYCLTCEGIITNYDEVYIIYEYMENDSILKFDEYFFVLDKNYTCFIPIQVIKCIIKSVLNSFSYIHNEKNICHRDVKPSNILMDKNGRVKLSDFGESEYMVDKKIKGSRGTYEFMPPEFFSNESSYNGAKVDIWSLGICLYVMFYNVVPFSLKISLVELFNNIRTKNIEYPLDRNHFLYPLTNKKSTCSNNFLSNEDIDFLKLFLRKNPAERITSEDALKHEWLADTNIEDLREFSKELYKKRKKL
Experiment [8] deals with Calcium-dependent protein kinase 4 (Plasmodium falciparum (isolate 3D7)) (UniProt Q8IBS5). The experiment is described as follows: PfCDPK4 kinase inhibitors, biochemical, TCAMS library (AID 1159588; cut-off not given, nearly all actives have IC50 up to about 0.91 µM). The note with it: recombinant PfCDPK4, Kinase-Glo ATP depletion luminescence.
Chain of Calcium-dependent protein kinase 4 (Plasmodium falciparum (isolate 3D7)) (Q8IBS5 whole entry, looked up): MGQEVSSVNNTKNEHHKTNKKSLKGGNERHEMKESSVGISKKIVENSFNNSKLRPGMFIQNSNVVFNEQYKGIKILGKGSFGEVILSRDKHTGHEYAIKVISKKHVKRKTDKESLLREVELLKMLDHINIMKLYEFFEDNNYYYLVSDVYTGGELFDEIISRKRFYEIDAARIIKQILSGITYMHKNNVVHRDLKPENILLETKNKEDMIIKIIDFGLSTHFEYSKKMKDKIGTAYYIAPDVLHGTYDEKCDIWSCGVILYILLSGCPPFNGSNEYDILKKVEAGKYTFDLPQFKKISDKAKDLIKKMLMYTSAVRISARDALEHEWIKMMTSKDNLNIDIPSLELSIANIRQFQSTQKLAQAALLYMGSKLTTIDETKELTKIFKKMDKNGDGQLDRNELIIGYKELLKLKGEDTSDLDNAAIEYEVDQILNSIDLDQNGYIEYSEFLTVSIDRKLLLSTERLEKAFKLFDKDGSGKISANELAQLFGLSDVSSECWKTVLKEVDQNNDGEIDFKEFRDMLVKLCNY

Values without a mark were called inactive. For some assays here: Entries with a potency or affinity are not part of this list. Calls of active or inactive are those of the source. Unless noted, the rule behind the calls is not given here.

Chain of Plasmodium falciparum protein kinase 6 (PK6, PF3D7_1337100) (Q8IDW1 1-305): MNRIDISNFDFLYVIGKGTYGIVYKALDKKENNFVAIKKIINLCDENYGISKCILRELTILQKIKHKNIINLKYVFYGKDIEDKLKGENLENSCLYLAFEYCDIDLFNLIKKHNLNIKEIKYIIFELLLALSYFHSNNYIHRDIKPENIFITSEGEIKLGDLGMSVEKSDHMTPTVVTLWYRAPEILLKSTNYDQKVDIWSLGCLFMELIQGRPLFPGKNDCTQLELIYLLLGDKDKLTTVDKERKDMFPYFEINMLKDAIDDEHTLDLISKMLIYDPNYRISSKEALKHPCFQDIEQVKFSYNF

Consider `Cc1cc(NN=CC=Cc2ccccc2)c2ccc(F)cc2n1`, for which the growth inhibition was 30% in experiment [1] and 100% (active) in experiment [4]. For the same compound, the inhibition in experiment [2] was 14%; in experiment [3] it was -3%. In addition, the result in experiment [5], in experiment [6], in experiment [7] and in experiment [8] was inactive.

`COc1cc2c(cc1OC)CC(NCc1ccc(-c3ccc4nc[nH]c4c3)cc1)C2`: the growth inhibition in experiment [1] was 92% (active); in experiment [4], 97% (active). The values for the inhibition in experiment [2] and in experiment [3] were 40% and 0%, respectively. Besides, the outcome in experiment [5], in experiment [6], in experiment [7] and in experiment [8] was inactive.

`COc1ccccc1C1CC(c2ccc(Br)cc2)=NN1C(=O)c1ccccc1` (configuration not stated): the growth inhibition in experiment [1] was 59% (active); in experiment [4], 85% (active). Besides, the inhibition in experiment [2] was 12%; in experiment [3] it was -6%. Besides, the result in experiment [5], in experiment [6], in experiment [7] and in experiment [8] was inactive.

Turning to `CCc1cn2c3c(cc(C(=O)N[C@@H](Cc4cccc(F)c4)[C@H](O)CNC4CC4)cc13)N(C)S(=O)(=O)CC2`, the growth inhibition in experiment [1] and in experiment [4] was 98% (active) in each case. Also, the inhibition is 2% in experiment [2] and 1% in experiment [3]. In addition, the outcome in experiment [5], in experiment [6], in experiment [7] and in experiment [8] was inactive.

Consider `CC1(C)CCC(C)(C)c2c1ccc(C1CCN(CCCCNC(=O)c3ccc(-c4ccc(C#N)cc4)cc3)CC1)c2O`, for which the growth inhibition is 85% (active) in experiment [1] and 100% (active) in experiment [4]. For the same compound, the inhibition was 81% (active) in experiment [2] and 7% in experiment [3]. The result in experiment [5], in experiment [6], in experiment [7] and in experiment [8] was inactive.

With `CCCCCCCCc1c(C)[nH]c(C)c(Br)c1=O`, the growth inhibition in experiment [1] was 92% (active); in experiment [4], 96% (active). Moreover, the inhibition in experiment [2] was -5%; in experiment [3], 7%. Further, the outcome in experiment [5], in experiment [6], in experiment [7] and in experiment [8] was inactive.

With `C[C@@H]1CN(c2cnn(Cc3ccc(NC(=O)Nc4cccc(C(F)(F)F)c4)cc3)c(=O)c2Cl)C[C@H](C)N1`, the growth inhibition in experiment [1] is 31%; in experiment [4] it was 86% (active). Further, the inhibition in experiment [2] was -10%; in experiment [3], -7%. Moreover, the result in experiment [5], in experiment [6], in experiment [7] and in experiment [8] was inactive.

Consider `O=[N+]([O-])c1cc(C=NNc2nc3nonc3nc2Nc2ccc(F)cc2)c(Cl)cc1Cl`, for which the growth inhibition was 13% in experiment [1] and 98% (active) in experiment [4]. Besides, the inhibition in experiment [2] is 5%; in experiment [3], -4%. The result in experiment [5], in experiment [6], in experiment [7] and in experiment [8] was inactive.

For the compound `COc1ccc2c(Nc3ccc(N4CCN(C)CC4)cc3)cc(C)nc2c1`, the growth inhibition in experiment [1] was 9%; in experiment [4], 101% (active). Further, the results for the inhibition in experiment [2] and in experiment [3] were 23% and -2%, respectively. Further, the result in experiment [5], in experiment [6], in experiment [7] and in experiment [8] was inactive.

For the compound `CC1(C)OC[C@]2(C)[C@@H](CC[C@]3(C)C4=CC(=O)CCC4CC[C@@H]23)O1` (some centres not stated), the growth inhibition is 95% (active) in experiment [1] and 97% (active) in experiment [4]. Besides, the inhibition was -2% in experiment [2] and 1% in experiment [3]. The outcome in experiment [5], in experiment [6], in experiment [7] and in experiment [8] was inactive.

On to `O=C(Nc1ccc(Cl)cc1)Nc1ccc(Cn2ncc(N3CCCNCC3)c(Cl)c2=O)cc1`, for which the growth inhibition is 11% in experiment [1] and 85% (active) in experiment [4]. Further, the inhibition in experiment [2] was 49%; in experiment [3], 1%. Moreover, the result in experiment [5], in experiment [6], in experiment [7] and in experiment [8] was inactive.

Regarding `O=C(Nc1ccc(Cn2ncc(N3CCCNCC3)c(Cl)c2=O)cc1)Nc1ccc(OCc2ccccc2)cc1`, the growth inhibition is 32% in experiment [1] and 90% (active) in experiment [4]. For the same compound, the inhibition in experiment [2] was 15%; in experiment [3], 5%. The outcome in experiment [5], in experiment [6], in experiment [7] and in experiment [8] was inactive.

As for `O=C(Cn1c(SCc2cccc(F)c2F)cc(=O)c2ccccc21)N(CCc1cnc[nH]1)Cc1ccc(-c2ccc(C(F)(F)F)cc2)cc1`, the growth inhibition in experiment [1] is 72% (active); in experiment [4], 101% (active). Further, the figures for the inhibition in experiment [2] and in experiment [3] were 18% and 7%, respectively. Besides, the outcome in experiment [5], in experiment [6], in experiment [7] and in experiment [8] was inactive.

Turning to `COc1ccc2nc3cc(Cl)ccc3c(NCCCCCCNc3c4ccc(Cl)cc4nc4ccc(OC)cc34)c2c1`, the figures for the growth inhibition in experiment [1] and in experiment [4] were 79% (active) and 96% (active), respectively. For the same compound, the inhibition is 20% in experiment [2] and -5% in experiment [3]. Further, the result in experiment [5], in experiment [6], in experiment [7] and in experiment [8] was inactive.

`COC(=O)c1cccc(CNCc2cccc(-c3ccc(-c4nc5c(C)cccc5[nH]4)cc3)c2)c1`: the figures for the growth inhibition in experiment [1] and in experiment [4] were 52% (active) and 102% (active), respectively. Moreover, the inhibition in experiment [2] is 3%; in experiment [3], 2%. The outcome in experiment [5], in experiment [6], in experiment [7] and in experiment [8] was inactive.

On to `CC(=O)c1cc(N2CCOCC2)ccc1N`, for which the growth inhibition is 43% in experiment [1] and 91% (active) in experiment [4]. Further, the inhibition in experiment [2] is 7%; in experiment [3], 3%. The result in experiment [5], in experiment [6], in experiment [7] and in experiment [8] was inactive.

As for `CC(C)c1ccc(-c2noc(SCC(=O)N(C)c3ccc(F)cc3)n2)cc1`, the growth inhibition in experiment [1] was 77% (active); in experiment [4], 84% (active). The inhibition was 7% in experiment [2] and 3% in experiment [3]. For the same compound, the result in experiment [5], in experiment [6], in experiment [7] and in experiment [8] was inactive.

Take `COc1cc(Nc2nccc(N3CCC(NC(=O)C4COc5ccccc5O4)C3)n2)cc(OC)c1OC` (configuration not stated): the growth inhibition in experiment [1] is 58% (active); in experiment [4], 90% (active). In addition, the inhibition in experiment [2] and in experiment [3] was 5% each time. Besides, the result in experiment [5], in experiment [6], in experiment [7] and in experiment [8] was inactive.

As to `Cc1cccc2[nH]c(-c3ccc(-c4ccc(NC(=O)C5CCN(C)CC5)cc4)cc3)nc12`, the values for the growth inhibition in experiment [1] and in experiment [4] were 92% (active) and 100% (active), respectively. The values for the inhibition in experiment [2] and in experiment [3] were 28% and 1%, respectively. Moreover, the result in experiment [5], in experiment [6], in experiment [7] and in experiment [8] was inactive.

By inhibition is commonly meant the relative decrease from the control value, in per cent.

(Values after PubChem BioAssay.)
